Columns and labels:
Assay in all cases: PBM binding z-score (relative to random genomic background probes); higher = stronger binding; sequences stand for … in GC…GCGATTGACAGCGTAGAATGAAGG
[1] = system: PPARg:RXRa IVT, anti-PPARg (NR concentration 270 nM, RXRa partner concentration 90 nM)
How it was run: (§1)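 Probes were double-stranded and carried 34-nt variable regions with direct-repeat seeds, single-nucleotide variants, half-site ablations and random human genomic background sequences, printed on custom Agilent 4×180K protein-binding microarrays. Arrays were incubated 1 h with ligand-free nuclear receptor dimers in PBS pH 7.4, 2% milk, 0.02% Triton X-100, 1 mM DTT, 0.2 mg/mL BSA and 0.4 mg/ml salmon testes DNA. Antibodies against each partner (one per run) detected binding, and scanned fluorescence was regression-normalized. Binding z-scores use the random background probes as reference.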

[2] = system: PPARg DBDmut:RXRa IVT, anti-PPARg (DBD mutation: PPARg1 K132A/R137A, NR concentration 270 nM, RXRa partner concentration 90 nM)
How it was run: as §1

[3] = system: PPARg DBDmut IVT, anti-PPARg (DBD mutation: PPARg1 K132A/R137A, NR concentration 270 nM)
How it was run: as §1

[4] = system: PPARg homodimer (NR concentration 180 nM)
How it was run: as §1

[5] = system: PXR:RXRa (NR concentration 270 nM, RXRa partner concentration 90 nM)
How it was run: as §1

[6] = system: PXR homodimer (NR concentration 270 nM)
How it was run: as §1

[7] = system: RARa:RXR (NR concentration 270 nM, RXRa partner concentration 90 nM)
How it was run: as §1

[8] = system: RARa homodimer (NR concentration 270 nM)
How it was run: as §1

[9] = system: RARb:RXRa (NR concentration 270 nM, RXRa partner concentration 90 nM)
How it was run: as §1

[10] = system: RARb homodimer (NR concentration 270 nM)
How it was run: as §1

Row | Sequence | PBM binding z-score [1] | PBM binding z-score [2] | PBM binding z-score [3] | PBM binding z-score [4] | PBM binding z-score [5] | PBM binding z-score [6] | PBM binding z-score [7] | PBM binding z-score [8] | PBM binding z-score [9] | PBM binding z-score [10]
1 | TTACCAAGGTGAACGGTCGTTGATGCACGCCTTG | 3.55 | 1.13 | 0.904 | 0.997 | -0.0425 | -0.818 | 0.693 | -0.752 | 2.03 | 1.31
2 | TAGCCTAGGTCATACAGGGGCCAGTATAGAAAGC | 2.89 | 0.2 | -0.11 | 1.83 | 2.1 | -0.101 | 3.56 | 0.204 | 3.91 | 3.38
3 | AGTCAAAGTGCATCTAGGTAACGTAAGATATGCT | 2.46 | 0.878 | 0.653 | 0.197 | 0.516 | 0.154 | 0.595 | -0.00454 | 1.53 | 0.456
4 | CGAACTACGTCATCCAGGACAGTGAATACATTGA | 0.155 | 0.664 | 1.1 | 0.384 | -0.0551 | 0.144 | 0.358 | 0.377 | -0.0115 | -0.0588
5 | CGTCCAAGGTCATAGGAGGTCAATGAAGACAGAT | 5.13 | 0.774 | 0.632 | 4.29 | 7.13 | 6.06 | 6.16 | 1.49 | – | 5.71
6 | ATATGTAGGTTATCGGGTCATACAGTTTGCGCAT | 7.62 | 3.33 | 1.78 | 2.48 | 3.54 | 2.74 | 4 | 1.32 | 2.75 | 3.17
7 | TAGCCTAGGTCATGCGGGACAGTATAGTGTCGGC | 3.2 | 0.574 | 0.484 | 1.45 | 1.82 | -0.102 | 2.58 | -0.0247 | 3.72 | 2.99
8 | TAGCCTAGGTCATGGGCCAGTGTACCACGCGAAC | 3.43 | 0.332 | 0.203 | 1.42 | 1.6 | -0.511 | 2.86 | -0.252 | 4.01 | 3.09
9 | GCTAGTTGGTCAGTAAAATGTCACACACCGGTCG | 0.672 | 0.0763 | -0.339 | 1.21 | -0.0576 | 0.0723 | 0.0348 | 0.262 | 0.995 | 1.43
10 | CGAACAAGGTCATCCAGGACAGTGAATACATTGA | 5.07 | 3.54 | 2.64 | 3.58 | 5.44 | 7.22 | 5.39 | 2.04 | 5.19 | 4
11 | CCTTACGGGTCAAGGTTATAGCCCGGGTGGTACG | 3.44 | -0.234 | -0.862 | 1.69 | 3.43 | 0.303 | 4.46 | 0.676 | 4.33 | 3.8
12 | ATCGAAAGGTCGTGAGGTAAGTATACAGAAAGGC | 2.1 | 1.96 | 0.952 | 2.1 | 3.42 | 0.535 | 4.43 | 1.16 | 3.99 | 2.76

Source: the supplement of paper PMC6555819
